About 2,000 (36%) of roughly 5,500 compounds were called active. About 18% were inconclusive and are not listed. Rule as the data show it: active = normalized growth mostly below about 0.91 (no sharp cut-off); inconclusive = no clear call, values can overlap the other calls; inactive = mostly above about 0.92. The list shows a part of the results.
Assay: chemical genetic growth profiling, strain panel (AID 1159580);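 also: tested at 20 µM; growth read once vehicle control cultures reached saturation at 30 °C; 1 = growth at the plate median or of vehicle wells; lower values mean less growth of the strain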
Conditions: growth OD

Measured: normalized growth

CC1=CC(=O)C(C(C)C)=CC1=O
active: S. cerevisiae deletion strains, locus YKR001C, strain vps1, stronger effect = lower value 0.727 | S. cerevisiae deletion strains, locus YKR026C, strain gcn3, stronger effect = lower value 0.903 | S. cerevisiae deletion strains, locus YLL026W, stronger effect = lower value 0.838 | S. cerevisiae deletion strains, locus YLR027C, strain aat2, stronger effect = lower value 0.638 | S. cerevisiae deletion strains, locus YLR221C, strain rsa3, stronger effect = lower value 0.355 | S. cerevisiae deletion strains, locus YLR258W, strain gsy2, stronger effect = lower value 0.902 | S. cerevisiae deletion strains, locus YLR262C, strain YPT6 (second series), stronger effect = lower value 0.724 | S. cerevisiae deletion strains, locus YLR268W, strain sec22, stronger effect = lower value 0.764 | S. cerevisiae deletion strains, locus YLR320W, strain mms22, stronger effect = lower value 0.721 | S. cerevisiae deletion strains, locus YLR330W, strain CHS5, stronger effect = lower value 0.648 | S. cerevisiae deletion strains, locus YLR342W, strain FKS1 (second series), stronger effect = lower value 0.749 | S. cerevisiae deletion strains, locus YLR357W, strain rsc2, stronger effect = lower value 0.632 | S. cerevisiae deletion strains, locus YLR371W, strain rom2, stronger effect = lower value 0.715 | S. cerevisiae deletion strains, locus YLR418C, strain cdc73, stronger effect = lower value 0.54 | S. cerevisiae deletion strains, locus YML032C, strain rad52, stronger effect = lower value 0.89 | S. cerevisiae deletion strains, locus YML120C, strain ndi1, stronger effect = lower value 0.13 | S. cerevisiae deletion strains, locus YMR058W, strain fet3, stronger effect = lower value 0.759 | S. cerevisiae deletion strains, locus YMR125W, strain sto1, stronger effect = lower value 0.397 | S. cerevisiae deletion strains, locus YMR129W, stronger effect = lower value 0.839 | S. cerevisiae deletion strains, locus YMR205C, strain PFK2, stronger effect = lower value 0.868 | S. cerevisiae deletion strains, locus YMR223W, strain ubp8, stronger effect = lower value 0.847 | S. cerevisiae deletion strains, locus YMR307W, strain GAS1, stronger effect = lower value 0.49 | S. cerevisiae deletion strains, locus YNL071W, strain lat1, stronger effect = lower value 0.274 | S. cerevisiae deletion strains, locus YNL233W, strain BNI4, stronger effect = lower value 0.657 | S. cerevisiae deletion strains, locus YNL248C, strain rpa49, stronger effect = lower value 0.409 | S. cerevisiae deletion strains, locus YNL271C, strain bni1, stronger effect = lower value 0.917 | S. cerevisiae deletion strains, locus YNL298W, strain CLA4, stronger effect = lower value 0.899 | S. cerevisiae deletion strains, locus YNL307C, strain MCK1, stronger effect = lower value 0.589 | S. cerevisiae deletion strains, locus YNL322C, strain KRE1 (second series), stronger effect = lower value 0.876 | S. cerevisiae deletion strains, locus YOL147C, strain pex11, stronger effect = lower value 0.872 | S. cerevisiae deletion strains, locus YOR001W, strain rrp6, stronger effect = lower value 0.664 | S. cerevisiae deletion strains, locus YOR106W, strain vam3, stronger effect = lower value 0.72 | S. cerevisiae deletion strains, locus YOR144C, strain elg1, stronger effect = lower value 0.916 | S. cerevisiae deletion strains, locus YOR184W, strain ser1, stronger effect = lower value 0.686 | S. cerevisiae deletion strains, locus YOR290C, strain snf2, stronger effect = lower value 0.844 | S. cerevisiae deletion strains, locus YPL051W, strain arl3, stronger effect = lower value 0.886 | S. cerevisiae deletion strains, locus YPL240C, strain hsp82, stronger effect = lower value 0.837 | S. cerevisiae deletion strains, locus YPL241C, strain CIN2, stronger effect = lower value 0.925 | S. cerevisiae deletion strains, locus YPR163C, strain tif3, stronger effect = lower value 0.725 | S. cerevisiae deletion strains, locus YPR167C, strain met16, stronger effect = lower value 0.916 | S. cerevisiae deletion strains, strain wtn01, stronger effect = lower value 0.797 | S. cerevisiae strains, strain wild type, stronger effect = lower value 0.579
inactive: S. cerevisiae deletion strains, locus YJR066W, strain TOR1, stronger effect = lower value 0.903 | S. cerevisiae deletion strains, locus YKL009W, strain mrt4, stronger effect = lower value 0.936 | S. cerevisiae deletion strains, locus YKL068W, stronger effect = lower value 0.961 | S. cerevisiae deletion strains, locus YKL085W, strain MDH1 (second series), stronger effect = lower value 0.965 | S. cerevisiae deletion strains, locus YKL085W, strain MDH1, stronger effect = lower value 0.965 | S. cerevisiae deletion strains, locus YKL160W, strain elf1, stronger effect = lower value 0.951 | S. cerevisiae deletion strains, locus YKL190W, strain CNB1, stronger effect = lower value 0.946 | S. cerevisiae deletion strains, locus YKR091W, strain srl3, stronger effect = lower value 0.999 | S. cerevisiae deletion strains, locus YLL001W, strain dnm1, stronger effect = lower value 1.01 | S. cerevisiae deletion strains, locus YLL041C, strain sdh2, stronger effect = lower value 0.95 | S. cerevisiae deletion strains, locus YLR039C, strain RIC1, stronger effect = lower value 0.691 | S. cerevisiae deletion strains, locus YLR058C, strain SHM2, stronger effect = lower value 0.946 | S. cerevisiae deletion strains, locus YLR102C, strain apc9, stronger effect = lower value 0.95 | S. cerevisiae deletion strains, locus YLR113W, strain HOG1, stronger effect = lower value 0.986 | S. cerevisiae deletion strains, locus YLR262C, strain YPT6, stronger effect = lower value 0.643 | S. cerevisiae deletion strains, locus YLR342W, strain FKS1, stronger effect = lower value 1.01 | S. cerevisiae deletion strains, locus YLR370C, strain arc18, stronger effect = lower value 1.01 | S. cerevisiae deletion strains, locus YLR384C, strain iki3, stronger effect = lower value 0.987 | S. cerevisiae deletion strains, locus YML016C, strain PPZ1, stronger effect = lower value 0.978 | S. cerevisiae deletion strains, locus YML124C, strain tub3, stronger effect = lower value 0.943 | S. cerevisiae deletion strains, locus YMR078C, strain ctf18, stronger effect = lower value 0.912 | S. cerevisiae deletion strains, locus YMR231W, strain pep5, stronger effect = lower value 1.01 | S. cerevisiae deletion strains, locus YNL067W, strain RPL9B, stronger effect = lower value 0.925 | S. cerevisiae deletion strains, locus YNL183C, strain NPR1, stronger effect = lower value 0.892 | S. cerevisiae deletion strains, locus YNL209W, strain ssb2, stronger effect = lower value 1 | S. cerevisiae deletion strains, locus YNL250W, strain rad50, stronger effect = lower value 0.972 | S. cerevisiae deletion strains, locus YNR049C, strain mso1, stronger effect = lower value 0.986 | S. cerevisiae deletion strains, locus YNR052C, strain pop2, stronger effect = lower value 0.922 | S. cerevisiae deletion strains, locus YOL012C, strain htz1 0.626 | S. cerevisiae deletion strains, locus YOR061W, strain CKA2, stronger effect = lower value 0.98 | S. cerevisiae deletion strains, locus YOR069W, strain VPS5, stronger effect = lower value 0.961 | S. cerevisiae deletion strains, locus YOR070C, strain gyp1, stronger effect = lower value 0.976 | S. cerevisiae deletion strains, locus YOR080W, strain dia2, stronger effect = lower value 0.999 | S. cerevisiae deletion strains, locus YOR083W, strain WHI5, stronger effect = lower value 0.904 | S. cerevisiae deletion strains, locus YOR136W, strain idh2, stronger effect = lower value 0.924 | S. cerevisiae deletion strains, locus YOR231W, strain MKK1, stronger effect = lower value 0.967 | S. cerevisiae deletion strains, locus YOR265W, strain rbl2, stronger effect = lower value 0.997 | S. cerevisiae deletion strains, locus YOR270C, strain vph1, stronger effect = lower value 0.777 | S. cerevisiae deletion strains, locus YOR316C, strain cot1, stronger effect = lower value 0.949 | S. cerevisiae deletion strains, locus YPL078C, strain atp4, stronger effect = lower value 0.912 | S. cerevisiae deletion strains, locus YPL106C, strain sse1, stronger effect = lower value 0.923 | S. cerevisiae deletion strains, locus YPL256C, strain CLN2, stronger effect = lower value 0.964 | S. cerevisiae deletion strains, locus YPR119W, strain clb2, stronger effect = lower value 0.938 | S. cerevisiae deletion strains, locus YPR141C, strain kar3, stronger effect = lower value 0.941

From PubChem BioAssay AID1159580 (chemical genetic matrix, 2015)
